Most compounds without a hit are left out; they make up all but 8% or so of the library.
HT1080-NT tox: kills 2HG-producing HT-1080-NT fibrosarcoma cells. Potency, µM (doses to about 46.1 µM), inactives show at the highest dose activity, negative = less viability, most hits filed as cytotoxic. AID 686970. 360,000 compounds, 1.6% hits. HT-1080-NT fibrosarcoma viability, CellTiter-Glo ATP luminescence, 48 h;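 note: NT is the 2HG producing partner of a matched IDH1 knockdown line; 0% = DMSO-treated cells and -100% = media-only wells without cells; nearly all actives have a fitted effect of over 55% in size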
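A 48-hour cytotoxicity screen used HT-1080-NT cells plated 2 hours before compound delivery. ATP-based CellTiter-Glo luminescence measured viability, normalized to DMSO and no-cell controls.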
HT1080 IDH1KD tx: kills HT-1080 cells with IDH1 knockdown; Potency, µM (doses to about 46.1 µM), without a hit: at the highest dose activity, negative = toxicity, usual class: cytotoxic; 360,000 compounds, 2% hits; AID 686971; HT-1080 IDH1 knockdown viability, ATP luminescence, 48 h;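 note: 0% = DMSO wells and -100% = cell-free medium wells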
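Cytotoxicity counter-line: IDH1KD HT-1080, 48 h, CellTiter-Glo. Curves classed by r2, magnitude and activity.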
MCF10A rerep: DNA re-replication induction in MCF 10a cells | 350,000 compounds, 2.9% hits | Potency, µM (highest dose often 46.1 µM), for inactives: at the top dose activity, positive = re-replication, hits mostly activators | MCF 10A DNA re-replication, Hoechst nuclear intensity, 48 h; note: % of control where 0% means no effect; nearly all actives have a fitted effect of over 50% in size
KB-3-1 cytotox: KB-3-1 parental cell cytotoxicity; KB-3-1 viability, CellTiter-Glo ATP luminescence, 72 h; Potency, µM (top dose mostly 46.1 µM), actives largely listed as cytotoxic; 400,000 compounds, 1.4% hits; note: % is set by controls: 0 for no effect and ±100 for the full control effect; nearly all actives have a fitted effect of over 60% in size
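Using CellTiter-Glo luminescence, growth of non-resistant KB-3-1 adenocarcinoma cells is assessed 72 h after pin-tool compound addition at 37 °C. Normalized responses across the concentration series yield fitted curves.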
SW480 rerep: induces DNA re-replication in SW480 colon adenocarcinoma cells | SW480 DNA re-replication, Hoechst DNA content imaging, 48 h | Potency, µM (series often up to 46.1 µM), for inactives: at the highest dose re-replication activation, hits mostly activators | 340,000 compounds, 1.8% hits; note: % of control where 0% means no effect; nearly all actives have a fitted effect of over 55% in size
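Readout is total intensity of Hoechst-stained nuclei, excited at 405 nm and collected at 500-530 nm. Compound treatment lasted 48 hr at 37 C in 5% CO2 before staining.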
KB-V1 cytotox: kills drug-selected multidrug resistant KB-V1 cells; KB-V1 MDR cells viability, CellTiter-Glo, 72 h; 400,000 compounds, 3.4% hits; Potency, µM (highest dose often 46.1 µM), most hits filed as cytotoxic; note: % is set by controls: 0 for no effect and ±100 for the full control effect; nearly all actives have a fitted effect of over 60% in size
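Compound-treated KB-V1 multidrug-resistant cells, 72 h, 37 degrees C; viability by CellTiter-Glo. Fitted qHTS curves give the values.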
* = called active by the depositor; i = inactive; ? = inconclusive; . = no result given; [ ] = remark or other dose. Calls come from the whole dose curve; as a rule, active = well fitted curve in the direction sought with a large enough effect; inconclusive = small, poorly fitted or top-dose-only effect, or another doubt; inactive = no such curve, though single readings can be large; an effect the other way counts as inactive or inconclusive. Potency is the fitted concentration of half-maximal effect.

SMILES	HT1080-NT tox	HT1080 IDH1KD tx	MCF10A rerep	KB-3-1 cytotox	SW480 rerep	KB-V1 cytotox
O=c1c2ccccc2sn1-c1ccc(Cl)c(S(=O)(=O)N2CCOCC2)c1	.	.	.	i	.	?
COc1cc2nc(SCC(=O)Nc3ccc(F)cc3)n3nc(CCn4c(C)nc5ccccc54)nc3c2cc1OC	.	.	.	i	.	i
Cc1noc(C)c1COc1ccc(C(=O)N2CCN(c3cccc(Cl)c3)CC2)cc1	15%	2%	?	i	-4%	i
C=CCn1c(CNc2ccc(C)cc2)nnc1SCC(=O)N/N=C/c1ccc(O)cc1O	?	-16%[9.24 µM]	?	i	-1%	i
COc1cccc(NC(=O)CC2SC(=Nc3ccccc3)NC2=O)c1 (stereo not given)	3%	2%	-7%	i	-6%	16µM*
O=C(N/N=C/c1cccc(F)c1)c1cc(-c2ccco2)nc2ccccc12	?	16µM*	?	?	?	?
CC(=O)Nc1nc(CC(C)C)cc2c1c(=O)oc1ccccc12	-2%	-8%	-8%	i	0%	i
COc1ccc(C2=Nn3c(nnc3-c3ccccc3C(F)(F)F)SC2)cc1OC1CCOC1 (stereo not given)	.	.	2%	?	25%	i
CC(=O)c1ccc(S(=O)(=O)N2CCn3cccc3C2c2ccccc2F)cc1 (stereo not given)	.	.	.	i	.	i
COc1ccc(-c2n(CC(=O)OC3CC(C)CCC3C(C)C)c3ccccc3[n+]2C)cc1 (stereo not given)	6.5µM*	5.8µM*	?	?	-37%	?
COc1ccc(-n2nnnc2SCC(=O)NC2CC2)cc1	2%	-3%	-8%	i	-24%	i
Cc1ccc(Nc2c(-c3ccncc3)nc3ccc(C)cn23)cc1	.	.	.	i	.	i
CC(=O)[C@H]1CC[C@H]2[C@@H]3CC=C4C[C@@H](O)CC[C@]4(C)[C@H]3CC[C@]12C	29%	4%	-2%	?	-1%	?
Cc1c(Cl)c([N+](=O)[O-])nn1Cc1ccc(C(=O)Nc2ccc(Cl)cn2)o1	0%	-14%	?	i	1%	3.7µM*
COCCCNC(=O)C1CCN(c2nc3ccc(C)cc3[nH]2)CC1	.	.	.	i	.	i
Cc1ccnc(NC(=O)/C=C/c2cccs2)c1	?	?	?	?	?	12µM*
C=CC[C@H](CC(=O)N(CCO)Cc1ccccc1)C(=O)N[C@@H](COC(=O)[C@H](CC=C)CC(=O)OC(C)(C)C)Cc1c[nH]c2ccccc12	?	?	23µM*	?	25%	?
CCCCn1cc(S(=O)(=O)c2ccc(C)c(C)c2)c(=O)c2cc(F)c(N3CCN(C)CC3)cc21	.	.	.	i	.	i
COc1ccccc1CNC(=O)CCCCn1c(=O)c2ccccc2n(Cc2c(C)cc(C)cc2C)c1=O	.	.	.	i	.	?
O=C(N1CCOCC1)N1CCN(c2nc(-c3ccccc3)cs2)CC1	4%	5%	?	i	-3%	21µM*
Nc1c(-c2ccc3c(c2)OCCO3)oc2ccccc2c1=O	-16%	0%	18µM*	?	21µM*	?
Cc1ccc(C(=O)Nc2ccccc2C(=O)NCc2cccnc2)cc1	0%	-14%	15%	i	12%	i
O=C(c1cc2c(c(-c3cccc(-c4ccc(F)cc4)c3)n1)[C@H](CCO)N(C(=O)c1ccc3c(c1)OCO3)C2)N1CCOCC1	21µM*	?	.	i	.	?
CCCCC(=O)N(C)c1c(C)nc2ccc(C(=O)Nc3cccc(OC)c3)cn12	0%	26%	.	i	.	i
COc1ccc(-c2cccc(-c3cc(=O)oc4cc(OC)cc(OC)c34)c2)cc1	?	0.58µM*	0.21µM*	0.65µM*	0.23µM*	1.2µM*
COc1ccc(C(C)NC(=O)c2ccc(Cl)cc2)cc1OC (stereo not given)	-9%	-7%	-42%	i	8%	21µM*
CCOc1cc(-c2noc(N)c2C(=O)OC)cc(OCC)c1OCC	0%	0%	25%	i	3%	12µM*
CCOc1ccc(C2Nc3cccc4cccc(c34)N2)cc1OC	-16%	-2%	-4%	i	-7%[9.22 µM]	i

Source: PubChem
